High-throughput results as filed in PubChem BioAssay.
Hits are enriched below; roughly 12% of the tested compounds scored in any of these assays.
HP1b chromo inh: inhibitors of HP1-beta chromodomain binding to methylated histone tails. Potency, µM (doses to about 114 µM), without a hit: at the highest dose activity change, negative = inhibition, hits mostly inhibitors. AID 540317. hit rate 0.56% among 390,000. AlphaScreen HP1-beta / biotin-H3K9me3 peptide binding. P83916; further: nearly all actives have a fitted effect of over 70% in size
Target sequence (P83916 whole entry, looked up): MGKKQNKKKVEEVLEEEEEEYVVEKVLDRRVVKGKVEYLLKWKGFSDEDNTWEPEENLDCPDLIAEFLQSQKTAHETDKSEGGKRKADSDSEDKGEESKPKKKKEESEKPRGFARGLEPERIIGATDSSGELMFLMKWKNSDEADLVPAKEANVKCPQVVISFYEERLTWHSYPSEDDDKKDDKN
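HP1-beta protein (50 nM final) preincubated 30 min at room temperature with biotinylated H3(1-18)K9me3 peptide (50 nM) in PBS pH 7.4, 0.01% Tween-20, then compound added for 30 min. AlphaScreen streptavidin donor/nickel chelate acceptor beads (10 ug/mL final), 30 min dark, luminescence read.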
PLK1 PBD block: inhibitors of human PLK1 polo-box domain binding; Potency, µM, for the others: max response, negative = inhibition, hits mostly inhibitors; hit rate 2.8% among 360,000; Plk1 PBD binding of FITC phosphopeptide, fluorescence polarization; AID 720504; further: series mostly up to about 57 µM; on the % scale 0 is the no-effect control and ±100 the full control effect; nearly all actives have a fitted effect of over 65% in size
BAZ2B inh: BAZ2B (human) inhibition; Q9UIF8; AlphaScreen BAZ2B-H3K14Ac peptide displacement; Potency, µM (top dose mostly 114 µM), without a hit: at the top dose activity change, negative = inhibition, hits mostly inhibitors; hit rate 4.4% among 360,000; AID 504333; further: on the % scale 0 is the no-effect control and ±100 the full control effect; nearly all actives have a fitted effect of over 60% in size
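Complex of BAZ2B and biotin-H3K14Ac (50 nM apiece) forms over 30 min at RT, then faces library compounds up to 110 uM for another 30 min; AlphaScreen beads added, 20 min dark incubation, luminescence read.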
G9a block: inhibitors of human histone lysine methyltransferase G9a | Q96KQ7 | G9a H3K9 monomethylation, AlphaScreen, 2 h | Potency, µM (series often up to 102 µM), for inactives: at the highest dose activity, negative = inhibition, usual class: inhibitors | hit rate 8.8% among 350,000; further: on the % scale 0 is the no-effect control and ±100 the full control effect; nearly all actives have a fitted effect of over 75% in size
Target sequence (Q96KQ7 913-1193 limits assumed): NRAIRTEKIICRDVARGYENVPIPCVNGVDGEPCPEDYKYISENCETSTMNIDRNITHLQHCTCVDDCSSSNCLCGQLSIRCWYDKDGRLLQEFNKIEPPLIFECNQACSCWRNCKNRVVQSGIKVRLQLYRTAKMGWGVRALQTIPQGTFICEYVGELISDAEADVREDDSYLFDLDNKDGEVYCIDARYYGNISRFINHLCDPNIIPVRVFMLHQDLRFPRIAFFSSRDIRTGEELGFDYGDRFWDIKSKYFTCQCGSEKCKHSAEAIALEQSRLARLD
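AlphaScreen detection with an anti-monomethyl H3K9 antibody quantified product after a 2 h room-temperature reaction containing 500 nM biotinylated H3K9 peptide, 20 µM SAM and 20 nM enzyme, which had been preincubated 15 min with compound.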
JMJD2A Tudor inh: blocks the human JMJD2A Tudor domain; Potency, µM (series often up to 114 µM), for the others: top-dose activity change, negative = inhibition, most hits filed as inhibitors; AID 504339; AlphaScreen JMJD2A-Tudor / H3K4me3 peptide binding; hit rate 4.4% among 390,000; O75164; further: on the % scale 0 is the no-effect control and ±100 the full control effect; nearly all actives have a fitted effect of over 50% in size
Sfp inh: blocks B. subtilis Sfp PPTase activity | Q9F4F7 | Biochemical Sfp PPTase activity, qHTS | Potency, µM, for inactives: largest response in the series, negative = inhibition, most hits filed as inhibitors | hit rate 3.5% among 310,000;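 further: the enzyme is Sfp with the accession as filed and its product quenches rhodamine fluorescence; 0% = enzyme reaction without inhibitor and -100% = no enzyme wells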
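Fluorescence-quenching assay: 15 nM Sfp-PPTase preincubated 15 min at room temperature with compound, then 5 uM rhodamine-CoA and 12.5 uM BHQ-2-labelled YbbR peptide added. Fluorescence (ex 525/em 598 nm) read at start and after 30 min; difference gives rate.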
* = called active by the depositor; u = inconclusive; x = not tested or not shown; [ ] = another dose, or the depositor's remark. The call rests on the fitted dose curve; in most records, active means well fitted curve in the direction sought with a large enough effect; inconclusive means small, poorly fitted or top-dose-only effect, or another doubt; inactive means no such curve, though single readings can be large; an effect the other way counts as inactive or inconclusive. Potency means the concentration at half of the fitted maximal effect.

SMILES | HP1b chromo inh | PLK1 PBD block | BAZ2B inh | G9a block | JMJD2A Tudor inh | Sfp inh
COc1ccc(C2=Nn3c(nnc3-c3ccc(OC)c(OC)c3)SC2)cc1 | x | x | x | x | -21% | -6%
Cc1ccc(CN2CCN(/N=C/c3cc(Br)ccc3O)CC2)cc1 | -7% | -7% | -29% | 9%[12.7 µM] | -13% | -3%
CC1=C/C(=C/N(C)c2ccccc2)C(=O)S1 | u | 27µM* | u | u | u | 28µM*
Oc1ccccc1C1C=C(c2ccc3c(c2)OCO3)NC(c2cccc(Cl)c2)N1 (stereo not drawn) | 7%[57 µM] | x | x | x | 2%[57.1 µM] | x
O=C(Cc1ccc(NC(=O)N2CCCCc3ccccc32)cc1)NCc1cccc(Br)c1 | 13% | x | -11% | 9%[59 µM] | -24% | x
CCCCN(CCCNC(=O)c1cc(Nc2ccc(OC)c(OC)c2)nc2ccccc12)Cc1ccccc1 | u | x | x | 11µM* | 28µM* | x
CC(=O)Nc1ccc(S(=O)(=O)N(CCCN2CCOCC2)Cc2cccs2)cc1 | -8% | -15% | 79µM* | 40µM* | 45µM* | -27%
O=C(CN1C(=O)NC2(CCCCCC2)C1=O)N1CCCCC1 | 30% | -17% | -4% | 1%[12.7 µM] | -5% | x
Cc1ccc2cc(CN(CCCN3CCOCC3)C(c3nnnn3Cc3ccco3)C(C)C)c(=O)[nH]c2c1C (stereo not drawn) | -33% | -24% | x | x | -31% | x
COc1cc2c(cc1OC)CN(Cc1cc(OC)c(O)c(OC)c1)CC2 | 57% | -10% | -11% | 32µM* | -3% | 3%
Cc1ccc(/C(CSc2nccn2-c2ncc(C(F)(F)F)cc2Cl)=N\O)cc1 | 18% | -3% | -15% | 6%[59 µM] | -22% | 0%
Fc1ccccc1-c1cc2ncccc2cn1 | 46% | -2% | 56µM* | -4%[0.501 µM] | u | x
Cc1nn2c(-c3cccc(NC(=O)c4ccccc4)c3)nnc2c2ccccc12 | 35% | x | 4% | -1%[59 µM] | -10% | x
CC(C)c1cccc(C(C)C)c1OCCCCN1CCCC1 | 14% | -7% | 7% | u | -26% | 15%
CC(=O)C(Cc1ccccc1)NC(=O)COC(=O)c1cc(S(=O)(=O)N2CCOCC2)ccc1F (stereo not drawn) | x | -2% | x | x | x | x
CC(=O)c1ccccc1C(=O)N1CCCC(CNC(=O)c2ccccc2Cl)C1 (stereo not drawn) | 13% | 27µM* | -5% | 16% | 28µM* | 17%
Cc1cccc(C)c1NS(=O)(=O)c1ccc2c(c1)[C@H]1C=CC[C@H]1[C@@H](c1ccc(Cl)cc1)N2 | 6% | x | -37% | 3.5µM* | -32% | x
Cc1ccccc1OCCCCN1CCCCC1 | 43% | -7% | -3% | 6%[59 µM] | -7% | 15%
Cc1ccc(S(=O)(=O)NCC2CCCO2)cc1 (stereo not drawn) | 47% | 6% | 10% | 19% | -19% | 14%
CCCCNC(=O)C1(NC(=O)Nc2ccc(C)cc2)CCCCC1 | -11% | 7.5µM* | -2% | 11% | -32%[11.4 µM] | 12%
COc1ccc(N2CC(C)(C)C2=O)cc1 | 29% | -9% | -1% | -5% | -3% | 14%
O=C(NCCCO)C(=O)Nc1cc2c3c(c1)CCC(=O)N3CCC2 | 7% | 4% | -3% | 22% | -23% | 16%
Cc1cccc(C(=O)N/C(=C\c2ccco2)C(=O)N2CCCC2)c1 | -15% | -5% | -8%[57.1 µM] | 40µM* | -21% | u
C=C(N(C)C)[C@]1(C)C[C@H]1[C@H](NC(=O)CNC(=O)OCc1ccccc1)c1ccccc1 | x | x | x | x | x | 42%
Cc1cc(C)c2oc(-c3ccc(Cl)c(NC(=O)c4cccs4)c3)nc2c1 | 39% | x | -37% | -27%[59 µM] | -6% | x
COC(=O)c1ccc2c(=O)n(CCCCCC(=O)N3CCN(c4ccc(Cl)cc4)CC3)c(=O)[nH]c2c1 | 49% | x | -2% | -3%[59 µM] | -28% | x
COCc1cc(C)nc2c1C(=O)NC(c1ccc(C)cc1)N2Cc1ccccc1 (stereo not drawn) | 28% | x | -2% | -11%[59 µM] | 2% | x
CS(=O)(=O)c1ccc(CNC(=O)C2(C(F)(F)F)C/C(=C\Cc3ccccc3)CCCO2)cc1 (stereo not drawn) | 6% | -11% | x | x | -12% | -7%
O=C(CCN1C(=O)/C(=C/c2ccccc2F)SC1=S)Nc1cccnc1 | -6% | -15% | 1.1µM* | x | u | 1%
